ATXN2 expr inh = Primary qHTS for Inhibitors of ATXN expression; HEK-293 ATXN2-luciferase reporter, luminescence, 24 h; Potency, µM (doses to about 57 µM), for the others: top-dose activity change, negative = inhibition, actives largely listed as inhibitors; 360,000 compounds, 0.72% hits; AID 1745845, 2022; note: % is set by controls: 0 for no effect and ±100 for the full control effect; nearly all actives have a fitted effect of over 55% in size
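ATXN2-luciferase reporter cells (luciferase flanked by upstream and downstream ATXN2 gene portions) were treated 24 h at 37 °C with compounds at up to 57 uM. SteadyGlo luminescence gave expression; GF-AFC fluorescence gave viability.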
ATXN viability = Viability Counterscreen for Primary qHTS for Inhibitors of ATXN expression; S2 cells (HEK-293 line with an ATXN2-luciferase reporter) viability, CellTiter-Fluor protease fluorescence, 24 h; Potency, µM (doses to about 56.7 µM), most hits filed as cytotoxic; 400,000 compounds, 0.49% hits; note: nearly all actives have a fitted effect of over 40% in size
Nrf2 inh = Nrf2 qHTS screen for inhibitors | A549 ARE-Fluc reporter, luciferase luminescence, 18-24 h | Potency, µM (doses to about 46 µM), for inactives: at the highest dose activity change, negative = inhibition, usual class: inhibitors | 360,000 compounds, 2.1% hits | AID 504444, 2011; note: % is set by controls: 0 for no effect and ±100 for the full control effect; nearly all actives have a fitted effect of over 60% in size
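Nrf2 activity is the BugLite luminescence, read 15 min after reagent at room temperature, following CellTiter-Fluor cytotoxicity readout (30 min, 37C). Compound titrations were applied for 18-24 h to 5000 A549 ARE_Fluc cells/well in 5% FBS OPTI-MEM.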
Nrf2 activator = qHTS of Nrf2 Activators. Potency, µM (doses to about 46.1 µM), for the others: at the top dose activation, usual class: activators. 410,000 compounds, 0.31% hits. AREc32 ARE-luciferase reporter (MCF7-derived line), luminescence, 24 h; note: % of control where 0% means no effect; nearly all actives have a fitted effect of over 65% in size
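AREc32 cells carrying an ARE-driven firefly luciferase, 1000 cells/well in OPTI-MEM with 5% FBS, dosed after overnight attachment and incubated 24 hr at 37 deg C. Steady-Glo luminescence read after 30 min at RT.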
A549 tox = Nrf2 qHTS screen for inhibitors: counterscreen for cytotoxicity; A549 ARE-Fluc cells, CellTiter-Fluor viability, 18-24 h; Potency, µM (highest dose often 46 µM), inactives show top-dose activity change, negative = cytotoxicity, hits mostly inhibitors; 390,000 compounds, 0.16% hits; note: % is set by controls: 0 for no effect and ±100 for the full control effect
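A549 ARE-Fluc cells in 5% FBS OPTI-MEM, 5000 cells/well, rested 2 h then exposed to compounds in concentration-response for 18-24 h at 37 °C. Viability by CellTiter-Fluor fluorescence (Ex 405/Em 525) after 30 min; luciferase luminescence (BugLite, 15 min, RT) read afterwards.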
* marks the source's active call; other numbers are inactive results; i = inactive; ? = inconclusive; nt = no result given; ! = a repeat was not active; [ ] = remark or other dose. Only some compounds are listed: those with a hit (about 2.9% of all), similar ones and a draw of the others. Calls come from the whole dose curve; as a rule, active = well fitted curve in the direction sought with a large enough effect; inconclusive = small, poorly fitted or top-dose-only effect, or another doubt; inactive = no such curve, though single readings can be large; an effect the other way counts as inactive or inconclusive. Potency is the fitted concentration of half-maximal effect.

SMILES	ATXN2 expr inh	ATXN viability	Nrf2 inh	Nrf2 activator	A549 tox
c1ccc(N=Nc2cn[nH]c2-c2ccco2)cc1	10%	i	25%	10µM*	-7%
COc1ccc(Nc2nc(N3CCCC3)c3ccccc3n2)cc1	28µM*	?	?	-2%	-16%
COc1ccc(C(=O)Nc2nc(-c3nnn(-c4ccc(F)cc4F)c3C)ns2)cc1	11µM*	?	0%	6%	-28%
CN1CCN(NC(=O)c2ccc(Br)c(S(=O)(=O)N3CCOCC3)c2)CC1	1%	i	8%	0%	2%
CCOc1ccc(OCC)c(NC(=O)c2nnn(CC(=O)Nc3cc(Cl)ccc3OC)c2N)c1	?	10µM*	?	0%	-5%
Cc1cc(C(=O)CCl)c(C)n1CCc1ccc(Cl)cc1	25µM*	?	-5%	?	-3%
CN(C)CCCN=c1cc(-c2ccccc2)oc2ccc(Cl)cc12	-21%	i	5%	14µM*	11%
Cc1cccc(NC(=O)c2ccc(Cn3nc(N4CCN(c5ccccc5)CC4)ccc3=O)o2)c1C	?	?	21µM*	0%	?
CCOc1ccc(CNS(=O)(=O)c2ccc3c(c2)CCCN3C(C)=O)cc1OC	-11%	i	nt	3%	4%
Cc1csc(N(C)C(=O)CSc2nnc(COc3cccc4ccccc34)o2)n1	?	i	21µM*	0%	0%
Cc1ccccc1-n1c(SCC(=O)NCc2cccs2)nc2ccccc2c1=O	2%	?	6%	0%	-8%
COc1ccccc1-c1cc(C(F)(F)F)nc(N2CCCC2)n1	4%	i	-36%	0%	7%
Cc1cccc(-n2nc3c([n+]2[O-])CCc2nonc2-3)c1C	-6%	?	-2%	1%	4%
CSc1nc(C)cc(OCC(=O)N/N=C/c2ccccc2O)n1	14µM*	i	-25%	0%	5%
COc1cc(-c2c(C#N)c(N)nc(SCc3ccncc3)c2C#N)cc(OC)c1OC	-16%	i	-28%	11%	14%
Cc1nc(N2CCC(C)CC2)c2c(C)c(C(=O)Nc3ccc(C(F)(F)F)cc3)sc2n1	-7%[11.3 µM]	i	21µM*	0%	?
COc1cccc2c1C(=O)CC1C2CCC2CC(=O)CCC21C (stereo unspecified)	3%	i	?	0%	-16%
CC(C)C(=O)Nc1nnc(-c2ccco2)s1	30%	i	23%	10µM*	-7%
O=S(=O)(c1ccc(Oc2ccc(Br)cc2F)nc1)N1CCCCC1	-5%	i	16µM*	0%	-15%
O=C(CCl)Nc1nc(-c2ccco2)c(-c2ccco2)s1	-1%	i	-4%	11µM*	-4%
CN(C)C(=O)CSc1ccc(S(=O)(=O)N2CCCC2)cn1	3%	i	1%	0%	1%
Cc1ccc(C(C)C)c(OCC(=O)Nc2cc(-c3nc4ccccc4[nH]3)ccc2C)c1	nt	nt	6.5µM*	0%	9.2µM*
CN(C)c1cc[n+](CC(=O)Nc2ccc(Oc3ccccc3)cc2)cc1	?	?	23µM*	1%	-16%
CCn1c(CN2CCOCC2)nc2cc(NC(=O)c3ccc([N+](=O)[O-])cc3)ccc21	-8%	i	9.2µM*	-1%	0%
CCN(CC)CCOC(=O)c1ccc(Nc2c3c(nc4ccccc24)CCC3)cc1	?	20µM*	5%	4%	?
O=C(NNC(=O)c1ccccc1Cl)c1ccc2c(c1)OCCO2	nt	?	?	0%	-3%
CC1(C(=O)Nc2nnc(SCc3ccccc3)s2)Cc2ccccc2C(=O)O1 (stereo unspecified)	-5%	i	-7%	0%	-4%
CC1=C(/C=C/C(C)=C/C=C/C(C)=C/C(=O)Nc2ccc(O)cc2)C(C)(C)CCC1	20µM*!	28µM*	?	-3%	?
O=C(NNC(=O)c1cccs1)c1ccc(S(=O)(=O)N2CCCCC2)cc1	2%	i	-1%	-1%	-3%
COc1ccc(C2NCCc3c2[nH]c2ccccc32)cc1COc1ccc(F)cc1 (stereo unspecified)	28µM*	32µM*	?	-3%	-90%

From PubChem BioAssay
